# Experimental data: ChEMBL document CHEMBL1961873, “Compounds: GSK PKIS; Assays: Nanosyn kinase panel” (2012)
# How the values were obtained:
# [1] = biological target: Sphingosine kinase 1 (Homo sapiens) (UniProt Q9NYA1); conditions: at 1 µM;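 also: mean SPHK1 inhibition value reported from the GSK PKIS kinase panel screen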
# [2] = biological target: T1, Sphingosine kinase 2 (Homo sapiens) (UniProt Q9NRA0); conditions: at 0.1 µM
# T1 sequence (whole entry): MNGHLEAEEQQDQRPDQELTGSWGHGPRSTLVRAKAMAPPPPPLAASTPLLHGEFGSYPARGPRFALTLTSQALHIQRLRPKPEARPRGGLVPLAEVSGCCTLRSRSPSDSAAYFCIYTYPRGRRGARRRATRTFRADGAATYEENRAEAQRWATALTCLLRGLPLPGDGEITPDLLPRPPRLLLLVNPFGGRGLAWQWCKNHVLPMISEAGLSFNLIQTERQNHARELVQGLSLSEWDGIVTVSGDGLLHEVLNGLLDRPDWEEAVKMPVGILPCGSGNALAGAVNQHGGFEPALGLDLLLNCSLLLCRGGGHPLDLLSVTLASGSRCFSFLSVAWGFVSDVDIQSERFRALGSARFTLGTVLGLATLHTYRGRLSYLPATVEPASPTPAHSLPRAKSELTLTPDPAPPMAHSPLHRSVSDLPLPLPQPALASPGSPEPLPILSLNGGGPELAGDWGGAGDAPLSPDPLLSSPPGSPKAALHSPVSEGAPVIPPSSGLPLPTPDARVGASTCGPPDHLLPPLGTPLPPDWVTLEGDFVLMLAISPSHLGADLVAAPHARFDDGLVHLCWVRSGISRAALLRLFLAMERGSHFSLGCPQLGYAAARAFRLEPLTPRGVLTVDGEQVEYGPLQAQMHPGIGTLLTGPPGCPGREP
# [3] = biological target: T1, Sphingosine kinase 2 (Homo sapiens); conditions: at 1 µM
# [4] = biological target: Casein kinase II subunit alpha (Homo sapiens) (UniProt P68400); conditions: at 0.1 µM
# [5] = biological target: Casein kinase II subunit alpha (Homo sapiens) (UniProt P68400); conditions: at 1 µM
# [6] = biological target: T2, Inhibitor of nuclear factor kappa-B kinase subunit alpha (Homo sapiens) (UniProt O15111); conditions: at 0.1 µM
# T2 sequence (whole entry): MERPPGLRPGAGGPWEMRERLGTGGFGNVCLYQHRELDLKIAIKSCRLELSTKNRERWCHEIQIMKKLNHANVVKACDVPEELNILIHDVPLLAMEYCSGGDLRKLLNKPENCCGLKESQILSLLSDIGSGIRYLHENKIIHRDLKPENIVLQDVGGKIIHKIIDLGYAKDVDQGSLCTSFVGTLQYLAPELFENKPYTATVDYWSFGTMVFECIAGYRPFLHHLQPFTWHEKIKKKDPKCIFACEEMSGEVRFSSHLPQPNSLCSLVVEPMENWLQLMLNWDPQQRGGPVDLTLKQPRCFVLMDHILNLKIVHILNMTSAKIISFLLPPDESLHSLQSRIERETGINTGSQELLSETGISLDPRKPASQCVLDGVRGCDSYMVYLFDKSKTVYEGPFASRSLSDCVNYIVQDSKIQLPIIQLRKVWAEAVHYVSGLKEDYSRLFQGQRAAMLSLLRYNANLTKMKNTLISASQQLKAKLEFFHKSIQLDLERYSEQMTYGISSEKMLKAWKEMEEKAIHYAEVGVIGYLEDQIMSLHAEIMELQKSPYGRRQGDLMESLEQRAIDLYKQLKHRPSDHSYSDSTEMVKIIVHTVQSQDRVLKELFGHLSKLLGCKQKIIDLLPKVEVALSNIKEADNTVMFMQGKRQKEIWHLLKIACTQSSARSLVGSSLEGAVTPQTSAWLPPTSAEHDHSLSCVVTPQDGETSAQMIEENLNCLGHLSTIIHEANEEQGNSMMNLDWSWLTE
# [7] = biological target: T2, Inhibitor of nuclear factor kappa-B kinase subunit alpha (Homo sapiens); conditions: at 1 µM
# [8] = biological target: T3, Inhibitor of nuclear factor kappa-B kinase subunit beta (Homo sapiens) (UniProt O14920); conditions: at 0.1 µM
# T3 sequence (whole entry): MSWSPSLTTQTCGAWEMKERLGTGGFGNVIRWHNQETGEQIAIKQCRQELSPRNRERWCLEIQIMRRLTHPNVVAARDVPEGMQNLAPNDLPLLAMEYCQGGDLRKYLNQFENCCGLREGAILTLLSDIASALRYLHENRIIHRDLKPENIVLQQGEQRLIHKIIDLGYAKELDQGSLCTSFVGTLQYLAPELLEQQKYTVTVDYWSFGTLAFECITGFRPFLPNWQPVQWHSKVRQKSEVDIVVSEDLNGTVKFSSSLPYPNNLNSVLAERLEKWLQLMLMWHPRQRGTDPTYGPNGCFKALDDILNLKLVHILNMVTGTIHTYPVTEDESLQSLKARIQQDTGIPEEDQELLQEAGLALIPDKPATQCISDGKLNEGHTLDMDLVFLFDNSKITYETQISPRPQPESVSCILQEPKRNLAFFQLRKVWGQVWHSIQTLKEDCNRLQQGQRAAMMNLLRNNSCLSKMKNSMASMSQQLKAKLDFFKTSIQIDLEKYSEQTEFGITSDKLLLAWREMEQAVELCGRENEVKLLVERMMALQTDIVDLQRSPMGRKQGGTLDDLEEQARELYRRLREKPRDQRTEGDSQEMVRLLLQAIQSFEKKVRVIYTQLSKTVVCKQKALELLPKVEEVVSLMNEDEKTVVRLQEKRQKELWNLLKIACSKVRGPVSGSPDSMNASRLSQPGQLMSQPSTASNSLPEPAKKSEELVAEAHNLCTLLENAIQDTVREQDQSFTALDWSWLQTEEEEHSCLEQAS
# [9] = biological target: T3, Inhibitor of nuclear factor kappa-B kinase subunit beta (Homo sapiens); conditions: at 1 µM
# [10] = biological target: T4, Inhibitor of nuclear factor kappa-B kinase subunit epsilon (Homo sapiens) (UniProt Q14164); conditions: at 0.1 µM
# T4 sequence (whole entry): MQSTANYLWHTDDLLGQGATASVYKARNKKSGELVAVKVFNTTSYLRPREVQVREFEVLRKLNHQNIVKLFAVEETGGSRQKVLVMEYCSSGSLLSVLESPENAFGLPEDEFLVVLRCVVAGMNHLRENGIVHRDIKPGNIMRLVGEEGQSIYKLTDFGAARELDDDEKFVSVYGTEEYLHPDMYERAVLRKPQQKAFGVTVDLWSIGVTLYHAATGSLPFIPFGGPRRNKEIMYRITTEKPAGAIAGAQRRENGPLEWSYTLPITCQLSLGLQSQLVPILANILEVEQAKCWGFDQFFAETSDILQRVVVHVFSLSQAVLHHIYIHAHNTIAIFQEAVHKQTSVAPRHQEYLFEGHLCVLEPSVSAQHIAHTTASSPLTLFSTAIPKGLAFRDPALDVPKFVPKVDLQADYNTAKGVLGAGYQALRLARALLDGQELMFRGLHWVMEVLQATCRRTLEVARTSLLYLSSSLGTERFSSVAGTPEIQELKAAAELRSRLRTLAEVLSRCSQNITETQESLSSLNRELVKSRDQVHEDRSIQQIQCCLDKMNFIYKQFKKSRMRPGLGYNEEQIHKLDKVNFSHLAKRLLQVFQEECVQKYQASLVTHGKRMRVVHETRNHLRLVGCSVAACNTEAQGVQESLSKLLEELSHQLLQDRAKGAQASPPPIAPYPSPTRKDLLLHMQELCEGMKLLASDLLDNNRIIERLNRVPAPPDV
# [11] = biological target: T4, Inhibitor of nuclear factor kappa-B kinase subunit epsilon (Homo sapiens); conditions: at 1 µM
# [12] = biological target: T5, Serine/threonine-protein kinase Nek1 (Homo sapiens) (UniProt Q96PY6); conditions: at 0.1 µM
# T5 sequence (whole entry): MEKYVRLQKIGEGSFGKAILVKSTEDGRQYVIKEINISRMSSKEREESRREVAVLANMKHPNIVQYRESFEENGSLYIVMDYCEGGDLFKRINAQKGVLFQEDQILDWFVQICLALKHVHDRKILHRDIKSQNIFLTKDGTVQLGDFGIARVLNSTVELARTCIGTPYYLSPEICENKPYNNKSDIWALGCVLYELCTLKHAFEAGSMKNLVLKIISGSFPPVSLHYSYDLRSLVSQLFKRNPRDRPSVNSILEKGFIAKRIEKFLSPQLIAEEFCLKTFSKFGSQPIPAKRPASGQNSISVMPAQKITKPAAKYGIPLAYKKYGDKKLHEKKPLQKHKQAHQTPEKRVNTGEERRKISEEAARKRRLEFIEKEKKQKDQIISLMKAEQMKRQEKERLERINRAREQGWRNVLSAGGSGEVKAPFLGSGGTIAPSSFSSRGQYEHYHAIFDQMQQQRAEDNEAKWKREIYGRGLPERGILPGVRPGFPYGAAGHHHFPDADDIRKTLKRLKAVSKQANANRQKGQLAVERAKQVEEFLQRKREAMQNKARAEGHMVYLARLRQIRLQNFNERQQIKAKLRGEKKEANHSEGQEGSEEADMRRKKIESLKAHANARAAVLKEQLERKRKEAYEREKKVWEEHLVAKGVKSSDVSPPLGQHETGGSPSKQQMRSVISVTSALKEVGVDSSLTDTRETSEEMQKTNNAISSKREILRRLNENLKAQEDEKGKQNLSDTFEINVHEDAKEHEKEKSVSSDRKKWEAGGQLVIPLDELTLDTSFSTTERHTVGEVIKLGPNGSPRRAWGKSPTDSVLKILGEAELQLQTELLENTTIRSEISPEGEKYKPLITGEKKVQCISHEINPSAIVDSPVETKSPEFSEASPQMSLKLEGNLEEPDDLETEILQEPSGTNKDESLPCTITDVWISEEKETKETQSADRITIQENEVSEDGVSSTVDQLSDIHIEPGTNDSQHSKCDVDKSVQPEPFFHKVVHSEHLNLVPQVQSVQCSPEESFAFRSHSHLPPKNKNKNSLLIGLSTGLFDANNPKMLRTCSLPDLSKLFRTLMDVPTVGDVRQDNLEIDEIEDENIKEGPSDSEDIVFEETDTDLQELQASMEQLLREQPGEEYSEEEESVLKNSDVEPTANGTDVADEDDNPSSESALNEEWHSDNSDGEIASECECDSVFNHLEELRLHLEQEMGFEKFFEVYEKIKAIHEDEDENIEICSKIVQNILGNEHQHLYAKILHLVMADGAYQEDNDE
# [13] = biological target: T5, Serine/threonine-protein kinase Nek1 (Homo sapiens); conditions: at 1 µM
# [14] = biological target: T6, Serine/threonine-protein kinase Nek2 (Homo sapiens) (UniProt P51955); conditions: at 0.1 µM
# T6 sequence (whole entry): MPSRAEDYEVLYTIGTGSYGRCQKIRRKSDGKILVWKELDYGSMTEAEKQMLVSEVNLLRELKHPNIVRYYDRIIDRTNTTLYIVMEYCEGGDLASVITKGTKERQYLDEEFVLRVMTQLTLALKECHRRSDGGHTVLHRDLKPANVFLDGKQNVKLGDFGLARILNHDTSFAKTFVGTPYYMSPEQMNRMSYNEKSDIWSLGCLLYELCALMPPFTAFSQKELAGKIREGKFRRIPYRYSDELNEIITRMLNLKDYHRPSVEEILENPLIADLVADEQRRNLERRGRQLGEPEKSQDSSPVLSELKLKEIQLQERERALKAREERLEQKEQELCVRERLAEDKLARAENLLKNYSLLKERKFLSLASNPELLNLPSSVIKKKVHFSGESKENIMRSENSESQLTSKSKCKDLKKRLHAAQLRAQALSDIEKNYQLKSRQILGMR
# [15] = biological target: T6, Serine/threonine-protein kinase Nek2 (Homo sapiens); conditions: at 1 µM
# [16] = biological target: Serine/threonine-protein kinase Nek6 (Homo sapiens) (UniProt Q9HC98); conditions: at 0.1 µM
# [17] = biological target: Serine/threonine-protein kinase Nek6 (Homo sapiens) (UniProt Q9HC98); conditions: at 1 µM
# [18] = biological target: Serine/threonine-protein kinase Nek7 (Homo sapiens) (UniProt Q8TDX7); conditions: at 0.1 µM
# [19] = biological target: Serine/threonine-protein kinase Nek7 (Homo sapiens) (UniProt Q8TDX7); conditions: at 1 µM
# [20] = biological target: T7, Serine/threonine-protein kinase Nek9 (Homo sapiens) (UniProt Q8TD19); conditions: at 0.1 µM;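 also: reported value is the mean percent inhibition of NEK9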
# T7 sequence (whole entry): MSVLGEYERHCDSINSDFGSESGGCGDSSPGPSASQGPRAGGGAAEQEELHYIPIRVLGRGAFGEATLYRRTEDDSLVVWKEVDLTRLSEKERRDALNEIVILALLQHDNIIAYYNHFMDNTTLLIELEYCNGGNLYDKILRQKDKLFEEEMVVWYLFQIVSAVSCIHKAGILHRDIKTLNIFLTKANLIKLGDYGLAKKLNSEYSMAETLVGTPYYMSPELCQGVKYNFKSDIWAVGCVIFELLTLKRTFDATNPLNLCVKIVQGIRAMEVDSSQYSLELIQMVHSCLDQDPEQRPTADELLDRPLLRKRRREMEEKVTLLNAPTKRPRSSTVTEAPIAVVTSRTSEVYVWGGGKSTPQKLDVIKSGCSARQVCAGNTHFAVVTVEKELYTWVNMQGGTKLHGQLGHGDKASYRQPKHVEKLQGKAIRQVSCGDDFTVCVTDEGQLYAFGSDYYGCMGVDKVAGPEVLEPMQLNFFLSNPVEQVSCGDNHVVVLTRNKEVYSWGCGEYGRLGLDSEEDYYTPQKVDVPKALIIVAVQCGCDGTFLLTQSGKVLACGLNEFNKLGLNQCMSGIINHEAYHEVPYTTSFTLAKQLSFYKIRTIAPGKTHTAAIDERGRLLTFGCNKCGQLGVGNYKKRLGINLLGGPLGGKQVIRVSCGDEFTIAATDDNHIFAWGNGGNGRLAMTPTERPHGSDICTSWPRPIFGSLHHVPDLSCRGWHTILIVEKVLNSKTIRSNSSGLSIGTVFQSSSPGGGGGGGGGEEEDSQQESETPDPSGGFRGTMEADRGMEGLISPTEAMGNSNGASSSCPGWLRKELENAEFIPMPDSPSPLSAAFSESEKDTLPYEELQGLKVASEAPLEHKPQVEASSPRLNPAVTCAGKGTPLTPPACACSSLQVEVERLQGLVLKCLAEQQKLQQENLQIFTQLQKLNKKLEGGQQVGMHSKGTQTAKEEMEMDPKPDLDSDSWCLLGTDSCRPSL
# Chain of Serine/threonine-protein kinase Nek7 (Homo sapiens) (Q8TDX7 whole entry, looked up): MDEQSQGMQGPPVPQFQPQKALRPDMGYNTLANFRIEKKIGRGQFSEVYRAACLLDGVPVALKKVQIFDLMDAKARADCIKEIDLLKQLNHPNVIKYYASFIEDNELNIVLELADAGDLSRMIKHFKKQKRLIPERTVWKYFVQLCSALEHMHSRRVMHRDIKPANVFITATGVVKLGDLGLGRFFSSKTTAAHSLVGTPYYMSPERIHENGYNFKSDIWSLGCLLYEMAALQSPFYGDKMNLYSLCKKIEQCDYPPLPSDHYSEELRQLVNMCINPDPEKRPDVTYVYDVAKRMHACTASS
# Chain of Casein kinase II subunit alpha (Homo sapiens) (P68400 whole entry, looked up): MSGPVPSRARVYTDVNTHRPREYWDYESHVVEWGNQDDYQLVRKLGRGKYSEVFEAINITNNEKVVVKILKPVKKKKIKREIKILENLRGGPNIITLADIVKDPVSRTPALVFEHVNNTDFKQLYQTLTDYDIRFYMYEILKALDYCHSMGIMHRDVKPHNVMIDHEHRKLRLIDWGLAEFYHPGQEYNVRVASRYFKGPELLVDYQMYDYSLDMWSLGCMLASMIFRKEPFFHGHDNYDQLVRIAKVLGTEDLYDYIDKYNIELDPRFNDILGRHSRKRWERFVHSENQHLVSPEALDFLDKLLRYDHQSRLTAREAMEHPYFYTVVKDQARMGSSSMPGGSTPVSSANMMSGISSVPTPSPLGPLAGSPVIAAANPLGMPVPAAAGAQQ
# Chain of Serine/threonine-protein kinase Nek6 (Homo sapiens) (Q9HC98 whole entry): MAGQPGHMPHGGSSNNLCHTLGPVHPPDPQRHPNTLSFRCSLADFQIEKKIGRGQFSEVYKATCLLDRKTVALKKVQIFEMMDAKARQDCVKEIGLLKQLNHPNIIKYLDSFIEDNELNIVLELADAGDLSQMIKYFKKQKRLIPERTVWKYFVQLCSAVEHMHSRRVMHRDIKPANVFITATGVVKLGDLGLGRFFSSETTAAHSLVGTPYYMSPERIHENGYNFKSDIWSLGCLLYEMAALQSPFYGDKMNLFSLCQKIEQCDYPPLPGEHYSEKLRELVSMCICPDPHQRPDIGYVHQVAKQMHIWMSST
# Chain of Sphingosine kinase 1 (Homo sapiens) (Q9NYA1 whole entry): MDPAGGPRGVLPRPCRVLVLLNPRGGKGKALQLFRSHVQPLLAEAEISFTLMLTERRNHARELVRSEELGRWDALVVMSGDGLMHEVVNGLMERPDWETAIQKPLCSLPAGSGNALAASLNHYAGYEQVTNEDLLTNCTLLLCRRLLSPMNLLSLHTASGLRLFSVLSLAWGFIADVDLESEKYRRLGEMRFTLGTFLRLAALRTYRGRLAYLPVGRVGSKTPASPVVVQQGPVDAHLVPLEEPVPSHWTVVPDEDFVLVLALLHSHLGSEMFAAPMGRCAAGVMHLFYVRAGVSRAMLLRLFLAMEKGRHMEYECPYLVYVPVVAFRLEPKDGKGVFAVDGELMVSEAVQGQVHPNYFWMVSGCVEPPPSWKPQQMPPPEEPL
smiles,measurement,setting,value
Cn1c(-c2nonc2N)nc2cnccc21,inhibition,[1],3.87%
same,inhibition,[2],2.29%
same,inhibition,[3],0.16%
same,inhibition,[4],1.78%
same,inhibition,[5],-1.25%
same,inhibition,[6],1.72%
same,inhibition,[7],7.51%
same,inhibition,[8],5.29%
same,inhibition,[9],1.73%
same,inhibition,[10],6.16%
same,inhibition,[11],6.44%
same,inhibition,[12],1.82%
same,inhibition,[13],3.22%
same,inhibition,[14],4.27%
same,inhibition,[15],3.27%
same,inhibition,[16],3.89%
same,inhibition,[17],-0.49%
same,inhibition,[18],3.76%
same,inhibition,[19],3.15%
same,inhibition,[20],12.2%
